Values without a mark were called inactive. Activity calls are given as the source filed them. The call rests on the fitted dose curve; in most records, active means well fitted activation curve with a large enough effect in the repeat runs; inconclusive means weak or mixed curves; inactive means flat fitted curve, though single readings scatter.
On the % scale 0 is the no-effect control and ±100 the full control effect.

A short description of the assay: Caspase-3/7 induction in CHO-K1 cells by small molecules, qHTS assay (AID 1346980). Further: nearly all actives have a fitted effect of over 15% in size. The note with it: CHO-K1 caspase-3/7 induction, Caspase-Glo luminescence, 17 h; series mostly up to 92.4 µM. The text has this:
National Center for Advancing Translational Sciences [NCATS]
NIH Chemical Genomics Center [NCGC]
U.S. Environmental Protection Agency [EPA]
National Institutes of Environmental Health Sciences [NIEHS]
National Toxicology Program [NTP]
Apoptosis is a process of programmed cell death and plays a central role in the development of multicellular organisms. It is a highly regulated process and induces cell death by activating caspases, which are the members of cysteine aspartic acid-specific protease (caspase) family. Caspases involved in apoptosis are classified by their mechanism of action as initiator caspases (caspase-2, -8, -9 and -10) and executioner caspases (caspase-3, -6, and -7). Inhibition of apoptosis results in number of cancers, autoimmune diseases, inflammatory diseases and viral infection. To identify small molecule compounds that induce apoptosis, a homogeneous, luminescent Caspase-Glo 3/7 assay was used. Wild type CHO-K1 cells were used to screen Tox21 libraries for identifying caspase-3/7 activity inducers.
CHO-K1 cells were dispensed at 1,500 per well in 5uL of culture medium into white solid bottom 1536-well plates (Corning Life Sciences, Corning, NY) using a Multidrop Combi (Thermo Scientific, Waltham, MA) dispenser. The assay plates were incubated at 37 C and 5% CO2 for 5hr, and then 23nL of compounds dissolved in DMSO and positive control were transferred using a Pintool station (Wako, San Diego, CA). The assay plates were incubated at 37C and 5% CO2 for 17hr. For caspase-3/7 activity read, 4uL of Caspase-Glo 3/7 reagent (Promega Corporation, Madison, WI) was added to each well of the assay plates using Flying Reagent Dispenser (FRD, Aurora Discovery, San Diego, CA) and incubated the assay plates at room temperature for 30min. The luminescence signal was quantified using a ViewLux plate reader (Perkin Elmer, Shelton, CT).
In general terms: In qHTS, concentration-response curves come from the screen itself.
For `COC(=O)CC(=O)C(C)(C)C`, the result was inactive. Still for that read-out and setting: in the case of `Nc1c(I)cc(I)c(C(=O)N(CCC(=O)O)c2ccccc2)c1I` it was “inactive”; in that of `CN(C)C(=O)Nc1ccc(Oc2ccc(Cl)cc2)cc1`, “inactive”. On the same count and under the same terms, in the case of `O=C(CCC1CCN(Cc2ccccc2)CC1)c1ccc2c(c1)NCCCC2` it was “inactive”; in that of `Nc1ccc(C(=O)OCCCOC(=O)c2ccc(N)cc2)cc1`, “inactive”; in that of `CO[Si](C)(OC)OC`, “inactive”. On the same count and under the same terms, under `CC(Cl)C(Cl)Cl` (stereo not given) stands “inactive”; under `CCN(Cc1cccc(S(=O)(=O)O)c1)c1ccc(C(=C2C=CC(=[N+](CC)Cc3cccc(S(=O)(=O)[O-])c3)C=C2)c2ccccc2)cc1`, “inactive”. With `CC1(C)O[C@@H]2C[C@H]3[C@@H]4CCC5=CC(=O)C=C[C@]5(C)[C@H]4[C@@H](O)C[C@]3(C)[C@]2(C(=O)CO)O1`, the call was inactive. Take `Cc1nc2ccccc2s1`: the compound was classed as inactive. Same read-out and setting: in the case of `Nc1ccc(Cl)cc1[N+](=O)[O-]` it was “inactive”; in that of `CCOC(=N)CC(=O)OCC`, “inactive”; in that of `O=C(O)Cc1ccc(-c2ccccc2)cc1`, “inactive”. On the same count and under the same terms, under `CC1=C(C=O)C(C)(C)CCC1` stands “inactive”.

As to `CC(C)(CCl)c1ccccc1`, the result was inactive.

As for `O=C(NCCCN1CCOCC1)c1ccc(Cl)cc1`, the call was inactive.

With `C[C@@H]1C[C@H]2[C@@H]3CCC4=CC(=O)C=C[C@]4(C)[C@@]3(F)[C@@H](O)C[C@]2(C)[C@H]1C(=O)CO`, the outcome was inactive. Still for that read-out and setting: in the case of `CC(C)C(=O)O` it was “inactive”; in that of `CNCCCC1c2ccccc2C=Cc2ccccc21`, “inactive”. The same measure, in the same setting: under `Cc1occc1C(=O)Nc1ccc(C(=O)N2CCC(F)(F)/C(=C\C(=O)N3CCC(N4CCCCC4)CC3)c3ccccc32)cc1` stands “inactive”.

On to `CNC(=S)NC`, for which the outcome was inactive. For `OCCSc1ccccc1`, the compound was called inactive.

Turning to `CN1CCN(c2c(F)cc3c(=O)c(C(=O)O)cn4c3c2OCN4C)CC1`, the caspase-3/7 activation was 0.0403% [at 19 µM]. Take `COc1ccccc1N=Nc1c(S(=O)(=O)O)cc2cc(S(=O)(=O)O)cc(NC(C)=O)c2c1O`: the compound was called inactive. Still for that read-out and setting: under `C=CCOC(=O)/C=C\C(=O)OCC=C` stands “inactive”; under `C(=C\c1ccccc1)/CN1CCN(C(c2ccccc2)c2ccccc2)CC1`, “inactive”; under `COC(=O)c1cc(Cl)ccc1NS(=O)(=O)C(F)(F)F`, “inactive”. On the same count and under the same terms, under `CN(C(=O)C(Cl)Cl)c1ccc(OC(=O)c2ccco2)cc1` stands “inactive”; under `CCCCOC(=O)CCS`, “inactive”.

As for `NC(=O)Nc1ccc(Cl)c(Cl)c1`, the outcome was inactive. On the same count and under the same terms, in the case of `CCC(C)(O)CCC=C(C)C` (stereo not given) it was “inactive”. In the case of `CC1=NN(c2ccc(C(=O)O)cc2)C(=O)C1`, the call was inactive.

As for `CC(C)(C)C(=O)C(Oc1ccc(Cl)cc1)n1ccnc1` (stereo not given), the result was inactive.

As to `CCC(C(=O)OCCN(CC)CC)c1ccccc1` (stereo not given), the result was inactive. Still for that read-out and setting: under `c1cnc2c(n1)CCCC2` stands “inactive”; under `Cc1cc(OI)c(C(C)C)cc1-c1cc(C(C)C)c(OI)cc1C`, “inactive”. On the same count and under the same terms, in the case of `Nc1ccc(S(=O)(=O)O)c(N)c1` it was “inactive”; in that of `CC(=O)Nc1ccc(N)cc1`, “inactive”; in that of `CCCCCCCC/C=C\CCCCCCCC(=O)OC`, “inactive”. For the compound `CC(=N\O)/C(C)=N/O`, the result was inactive.

The values are drawn from PubChem BioAssay (Tox21).
